An excerpt weighted towards active compounds, which were near 3% of everything screened.
SENP8 block-1 – blocks the human protease SENP8. AID 2540. Q96LD8. 330,000 compounds, 1.2% hits. inhibition, % at 10 µM. purified SENP8, Z-RLRGG-aminoluciferin cleavage, luminescence; in the data active = inhibition above about 50%
TRAIL sens C8 – caspase-8 TRAIL sensitization; inhibition (viability loss, TRAIL sensitization), % at 10 µM; NB7+C8 cells + TRAIL, ATPlite viability luminescence; 360,000 compounds, 1% hits; AID 624354;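 active = compounds causing at least 50% loss of cell viability in the single-dose screen, relative to plate controls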
PPC-1+TRAIL kill – compounds killing PPC-1 cancer cells with TRAIL present (potentiator screen, no TRAIL-free arm); PPC-1 cells + TRAIL, ATPLite viability luminescence; cell killing (% activity), % at 4 µM or 5 µM; 220,000 compounds, 0.41% hits;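 active = cell killing above 50% in the first pass at 4 µM, then a duplicate retest at 5 µM averaging 50% or more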
SENP7 inh – SENP7 protease inhibition; Q9BQF6; recombinant SENP7, Z-RLRGG-aminoluciferin luminescence, 40 min; inhibition, % at 5 µM; 330,000 compounds, 1.5% hits;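 active = inhibition above about 50% at the single test dose, limit read from the data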
Target sequence (Q9BQF6 706-1050 limits assumed): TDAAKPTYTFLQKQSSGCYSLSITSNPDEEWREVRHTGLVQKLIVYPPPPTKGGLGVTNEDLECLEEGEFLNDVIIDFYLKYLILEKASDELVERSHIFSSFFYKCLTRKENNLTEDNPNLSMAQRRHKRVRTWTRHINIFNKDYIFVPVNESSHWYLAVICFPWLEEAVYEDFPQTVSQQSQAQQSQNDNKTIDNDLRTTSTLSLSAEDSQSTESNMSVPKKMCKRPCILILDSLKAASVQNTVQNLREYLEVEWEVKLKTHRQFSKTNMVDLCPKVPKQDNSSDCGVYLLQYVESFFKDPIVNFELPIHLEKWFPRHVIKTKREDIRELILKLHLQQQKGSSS
SENP8 block-2 – blocks human SENP8 cleavage of Nedd8 substrate | Q96LD8 | recombinant SENP8, Nedd8 substrate fluorescence | inhibition, % at 20 µM | 360,000 compounds, 0.64% hits | AID 602440; in the data active = inhibition mostly above about 40%, no sharp cut-off; inactive = mostly below about 27%
SENP6 inh – inhibitors of human SENP6 protease; Q9GZR1; Recombinant SENP6 catalytic domain, aminoluciferin luminescence; inhibition, % at 10 µM; 330,000 compounds, 1.8% hits; AID 2599;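 active = inhibition above about 50% at the single tested dose, limit read from the data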
PPC1 cytotox – kills PPC-1 cells. shares compounds with PPC-1+TRAIL kill. PPC-1 viability, ATPlite luminescence, overnight. cytotoxicity, % at 5 µM. 1,200 compounds, 50% hits;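 active = reconfirmed compounds whose average cytotoxicity reaches 50% or more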
SENP8 confirm – confirmation of human SENP8 protease inhibitors | shares compounds with SENP7 inh | Recombinant SENP8, Z-RLRGG-aminoluciferin luminescence, 60 min | inhibition, % at 12.5 µM | 6,200 compounds, 40% hits;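 active = mean inhibition across replicates above about 50%, limit read from the data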
SENP6 confirm – confirmation of human SENP6 protease inhibitors | shares compounds with SENP7 inh | recombinant SENP6, Z-RLRGG-aminoluciferin luminescence | inhibition, % at 12.5 µM | 6,200 compounds, 58% hits
SENP7 confirm – confirmation of human SENP7 protease inhibitors; shares compounds with SENP7 inh; recombinant SENP7, Z-RLRGG-aminoluciferin luminescence, 40 min; inhibition, % at 12.5 µM; 6,200 compounds, 69% hits; AID 488917
Casp3 SENP sel – inhibits human caspase-3 in SENP selectivity test; purified caspase-3, Z-DEVD-aminoluciferin luminescence, 60 min; 6,200 compounds, 60% hits; shares compounds with SENP7 inh; inhibition, % at 12.5 µM;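 active = mean inhibition above about 50%, limit read from the data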
Target sequence (P42574 28-227 limits assumed): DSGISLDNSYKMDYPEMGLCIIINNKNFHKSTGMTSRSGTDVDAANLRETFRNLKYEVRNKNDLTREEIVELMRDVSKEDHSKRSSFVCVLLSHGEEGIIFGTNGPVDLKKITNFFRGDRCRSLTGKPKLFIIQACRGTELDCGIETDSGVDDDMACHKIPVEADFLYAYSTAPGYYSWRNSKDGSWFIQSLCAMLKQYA
Luc interf – counter-screen for SENP inhibitors: luminescence interference; inhibition, % at 12.5 µM; Pre-incubated SENP8/Z-RLRGG-aminoluciferin, luciferase luminescence interference; shares compounds with SENP7 inh; 6,200 compounds, 39% hits;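 active = mean inhibition above about 50% when retested at one dose, limit read from the data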
A number is an active result; – = inactive; · = not tested or not shown.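 Rule for the calls, unless noted: active = mean inhibition above about 50% in the one-dose retest (limit read from the data); inactive = the rest.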

SMILES	SENP8 block-1	TRAIL sens C8	PPC-1+TRAIL kill	SENP7 inh	SENP8 block-2	SENP6 inh	PPC1 cytotox	SENP8 confirm	SENP6 confirm	SENP7 confirm	Casp3 SENP sel	Luc interf
COCn1c(-c2ccc(OC)cc2)nc2ccccc21	–	–	–	53	–	59	–	55	53	86	81	63
O=S1(=O)N[C@H](Cc2ccccc2)COc2cc(N3CCC[C@@H]3CO)ccc21	·	–	·	·	–	·	·	·	·	·	·	·
Nc1ccc(-c2nc3ccc(N)cc3s2)cc1	86	84	82	95	–	95	80	92	92	99	93	90
Cc1ccnc(NC(=O)Nc2ccc3c(c2)OCO3)c1	–	55	–	70	–	–	–	–	–	–	–	–
Cc1ccc(-c2cc3c(nn2)-c2ccccc2C3=O)cc1	96	93	90	99	49	96	92	85	95	99	89	–
O=C(NC1=NCCS1)c1cc2ccccc2o1	–	58	58	60	–	53	51	–	–	81	77	58
Cc1cc(-n2c(C)cc(C(=O)COc3ccccc3[N+](=O)[O-])c2C)no1	–	–	–	–	–	–	·	·	·	·	·	·
Nc1cccc(-c2nc3ccc(N)cc3s2)c1	94	70	74	98	–	97	72	98	98	102	97	96
c1ccc2nc(-c3nc4ccccc4[nH]3)ccc2c1	97	90	87	100	–	97	84	95	98	103	98	–
Cn1c(C(=O)Nc2ccc3c(c2)OCO3)cc2sccc21	–	–	–	63	–	71	–	59	61	88	–	–
c1csc(-c2nnc(-c3ccc(N4CCOCC4)cc3)o2)c1	–	51	–	52	–	59	–	–	–	–	–	–
Nc1ccc(O)c(-c2nc3ccccc3s2)c1	–	–	–	–	–	–	·	·	·	·	·	·
NC(=S)n1[nH]c(-c2ccc([N+](=O)[O-])cc2)c(N=Nc2cccc(Cl)c2)c1=O	–	–	–	–	–	–	·	·	·	·	·	·
CCc1noc(C)c1C(=O)N(C)CC(=O)Nc1cccc(OC)c1	–	–	·	–	–	–	·	·	·	·	·	·
O=C(COc1ccc(Cl)cc1Cl)Nc1ccc(Cl)cn1	72	65	59	–	–	84	59	–	–	–	59	–
COc1cc(SC)ccc1C(=O)Nc1ccc2c(c1)OCCO2	63	66	68	81	–	79	65	80	81	95	75	64
Cc1ccc(N=C/C(C(=O)C(F)(F)F)=C(\O)c2cccs2)cc1	–	61	–	96	–	–	–	–	–	–	–	56
Cc1ccc(CCNC(=O)C2CCN(S(=O)(=O)N3CCOCC3)CC2)cc1	–	–	·	–	–	–	·	·	·	·	·	·
NCCCCC(N)c1cn([C@@H](CCC(=O)O)C(=O)N2CCNCC2)nn1 (stereo partly specified)	–	–	·	–	–	–	·	·	·	·	·	·
O=C(Nc1ccc(N2CCCC2)c(Cl)c1)c1ccc([N+](=O)[O-])cc1	–	–	–	–	–	–	·	·	·	·	·	·
O=C(NCc1ccccc1)N1CCNCC1	–	–	·	–	–	–	·	·	·	·	·	·
COc1ccc(NC(=O)c2c(C)nn(-c3ccccc3)c2Cl)cc1	–	–	·	–	–	–	·	·	·	·	·	·
COC12CC(=O)C(C(C)=O)=C(O)C1(C)c1c(O)c(C)c(O)c(C(C)=O)c1O2 (stereo unspecified)	·	–	·	·	–	·	·	·	·	·	·	·
O=C1c2ccccc2-c2nnc(-c3ccc(F)cc3)cc21	90	83	78	99	42	83	79	86	84	82	–	–
O=C(Nc1ccccn1)c1cc2ccccc2o1	95	83	81	98	–	97	80	52	98	101	97	96
SMILES	SENP8 block-1	TRAIL sens C8	PPC-1+TRAIL kill	SENP7 inh	SENP8 block-2	SENP6 inh	PPC1 cytotox	SENP8 confirm	SENP6 confirm	SENP7 confirm	Casp3 SENP sel	Luc interf
Cc1ccccc1-c1cc2c(nn1)-c1ccccc1C2=O	96	55	–	98	105	100	–	83	99	102	98	56
O=C(/C=C/c1ccc2c(c1)OCO2)Nc1cccnc1	77	70	60	85	–	84	57	–	80	97	89	76
O=C(Nc1ccc2c(c1)OCCO2)Nc1ccc2c(c1)OCO2	53	83	73	72	–	71	73	65	64	86	72	–
COc1ccc(N2CCN(CCCNC(=O)CCCn3c(=O)[nH]c4ccsc4c3=O)CC2)cc1	–	–	–	–	–	–	·	·	·	·	·	·
CC(Oc1ccc(Cl)cc1Cl)c1nc(-c2ccccn2)no1 (stereo unspecified)	–	–	–	–	–	–	·	·	·	·	·	·
O=C1c2ccccc2-c2nnc(-c3ccc(O)cc3)cc21	96	–	69	100	–	99	64	95	94	101	96	–
COc1ccc(C(=O)Nc2ccc(C)cn2)c(OC)c1	90	91	88	94	–	90	88	93	92	100	94	91
COC(=O)C(C(=O)OC)c1ccccc1NS(=O)(=O)c1ccc(C)cc1	·	–	·	·	–	·	·	·	·	·	·	·
NC(=O)Cn1nc(-c2ccccc2)nc1-c1ccccc1	–	–	·	–	–	–	·	·	·	·	·	·
O=C(O)c1cc2ccccc2c2c1C(=O)c1ccccc1-2	·	–	·	·	–	·	·	·	·	·	·	·
CCc1nn2cc(-c3ccccc3)nc2s1	89	71	58	96	–	94	57	–	94	101	95	84
COc1ccc(NC(=O)c2ccc(=O)[nH]c2)cc1S(=O)(=O)N1CCOCC1	–	–	·	–	–	–	·	·	·	·	·	·
c1ccc2c(c1)oc1c(-c3ccc4nccn4c3)cccc12	·	–	·	·	–	·	·	·	·	·	·	·
Cc1cnc(NC(=O)COc2ccccc2Cl)s1	77	77	60	92	–	90	59	66	91	99	90	–

From PubChem BioAssay
